Test [1] can be described thus: qHTS profiling for inhibitors of Plasmodium falciparum proliferation (AID 504749).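 For activity, negative = inhibition: 0% = DMSO vehicle and full inhibition = artemisinin control.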 For all read-outs here: nearly all actives have a fitted effect of over 60% in size. The settings on record: P. falciparum in erythrocytes, SYBR Green DNA, 72 h; for activity, negative = inhibition: at 28.7 µM (top of the series). A digest of the protocol:
(§1)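 Infected RBCs, 0.3% parasitemia/2.5% Hct final; cpd 72 h, 37 C, 5% CO2; lysis buffer with saponin/triton/SYBR Green I, o/n RT dark; FI 485/535; norm. to artemisinin (0.29 uM) and DMSO.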

The subject of another test is 3D7. The description is as above. The note with it: P. falciparum in erythrocytes, SYBR Green DNA, 72 h; series mostly up to 28.7 µM. In a few lines:
as §1

A further test concerns 7G8. Described as above. The note with it: P. falciparum in erythrocytes, SYBR Green DNA, 72 h; series mostly up to 28.7 µM. In a few lines: as §1
A further test relates to AA1029. Described as above. The note with it: P. falciparum in erythrocytes, SYBR Green DNA, 72 h; series mostly up to 28.7 µM. A digest of the protocol: as §1
The subject of a further test is AS120. The description is as above. The settings on record: P. falciparum in erythrocytes, SYBR Green DNA, 72 h; series mostly up to 28.7 µM. In a few lines:
as §1

Another test concerns ATS189. Described as above. The note with it: P. falciparum in erythrocytes, SYBR Green DNA, 72 h; series mostly up to 28.7 µM. In a few lines:
as §1

Another test deals with ATS95. The test is described as above. The note with it: P. falciparum in erythrocytes, SYBR Green DNA, 72 h; series mostly up to 28.7 µM. In a few lines:
as §1

In the next test the test system is C2A. Described as above. The note with it: P. falciparum in erythrocytes, SYBR Green DNA, 72 h; series mostly up to 28.7 µM. In a few lines: as §1
Another test concerns CP185. The description is as above. The note with it: P. falciparum in erythrocytes, SYBR Green DNA, 72 h; series mostly up to 28.7 µM. In a few lines:
as §1

A further test deals with CP191. The description is as above. The note with it: P. falciparum in erythrocytes, SYBR Green DNA, 72 h; series mostly up to 28.7 µM. In a few lines: as §1
The subject of the next test is CP192. The description is as above. The settings on record: P. falciparum in erythrocytes, SYBR Green DNA, 72 h; series mostly up to 28.7 µM. A digest of the protocol: as §1

SMILES strings stand for the structures. Records with an inconclusive call do not appear. Values without a mark were called inactive. Activity calls are given as the source filed them. Calls come from the whole dose curve; as a rule, active = well fitted inhibition curve with a large enough effect; inconclusive = small, poorly fitted or top-dose-only effect; inactive = flat fitted curve, though single readings scatter.
Potency is the fitted concentration of half-maximal effect.

Take `O=P(O)(O)OP(=O)(O)OP(=O)(O)O`: the activity, negative = inhibition was -4.84% in test [1] (parasite line A) and 8.54% in test [1] (parasite line B). Besides, the Potency entry in the test on 3D7, in the test on 7G8, with AA1029, with AS120, in the test with ATS189 and in the test with ATS95 was “inactive” throughout. Further, the Potency result in the test on C2A, with CP185, in the test on CP191 and in the test with CP192 was “inactive” throughout.

In the case of `O=C(O)CCC/C=C\C[C@@H]1[C@@H](/C=C/[C@@H](O)COc2cccc(C(F)(F)F)c2)[C@H](O)C[C@@H]1O`, the results for the activity, negative = inhibition in [1] (parasite line A) and in test [1] (parasite line B) were -5.12% and -7.34%, respectively. The Potency entry in the test with 3D7, with AA1029, in the test with AS120, in the test with ATS189, in the test with ATS95 and in the test with C2A was “inactive” in each case. For the same compound, the Potency entry in the test with CP185 and with CP191 was “inactive” in each case.

For `COc1ccc(/C=C/C(=O)O)cc1`, the figures for the activity, negative = inhibition in test [1] (parasite line A) and in test [1] (parasite line B) were 8.39% and -2.19%, respectively. Further, the Potency result with 3D7, with 7G8, in the test with AA1029, with AS120, with ATS189 and in the test on C2A was “inactive” in each case. For the same compound, the Potency result in the test on CP185, with CP191 and in the test with CP192 was “inactive” each time.

As to `C=CC(=O)O`, the values for the activity, negative = inhibition in test [1] (parasite line A) and in [1] (parasite line B) were 2.32% and 10.1%, respectively. For the same compound, the Potency result in the test on 3D7, with 7G8, in the test with AA1029, in the test on AS120, in the test on ATS189 and with ATS95 was “inactive” throughout. Also, the Potency entry in the test on C2A, in the test with CP185, with CP191 and in the test on CP192 was “inactive” throughout.

For `CCC(=O)c1ccc2c(c1)N(CCCN1CCN(CCO)CC1)c1ccccc1S2`, the Potency was 10 µM (active) in test [1] (parasite line A); 11.2 µM (active) in test [1] (parasite line B); 10 µM (active) in the test with 3D7; 11.2 µM (active) in the test with 7G8; 12.6 µM (active) in the test on AA1029; 12.6 µM (active) with AS120. The results for the Potency in the test on ATS189 and in the test with CP191 were 12.6 µM (active) and 5.62 µM (active), respectively.

On to `CC(C)C1=CC2=CC[C@@H]3[C@](C)(CCC[C@@]3(C)C(=O)O)[C@H]2CC1`, for which the results for the activity, negative = inhibition in [1] (parasite line A) and in test [1] (parasite line B) were -4.25% and -11.9%, respectively. Besides, the Potency entry in the test on 3D7, with AA1029, in the test with AS120, with ATS189, with ATS95 and with C2A was “inactive” in each case. The Potency entry in the test on CP185 and with CP191 was “inactive” in each case.

For the compound `C[C@H](O)CN(C)C`, the activity, negative = inhibition in test [1] (parasite line A) is 9.28%; in test [1] (parasite line B), 3.53%. In addition, the Potency entry with 3D7, in the test on 7G8, in the test on AA1029, in the test on AS120, in the test on ATS189 and in the test on ATS95 was “inactive” throughout. The Potency entry in the test with C2A, in the test with CP185, in the test on CP191 and in the test with CP192 was “inactive” throughout.

In the case of `Cc1ccc(S(=O)(=O)O)cc1C`, the activity, negative = inhibition in test [1] (parasite line A) was 8.18%; in test [1] (parasite line B) it was 4.98%. For the same compound, the Potency result in the test with 3D7, with 7G8, in the test on AA1029, with AS120, in the test on ATS189 and in the test on C2A was “inactive” in each case. Besides, the Potency result in the test with CP185, with CP191 and in the test on CP192 was “inactive” in each case.

As to `CC(C)CCC[C@@H](C)[C@H]1CC[C@H]2[C@@H]3CC[C@@H]4C[C@H](O)CC[C@]4(C)[C@H]3CC[C@]12C`, the figures for the activity, negative = inhibition in test [1] (parasite line A) and in [1] (parasite line B) were -5.47% and 5.75%, respectively. The Potency result in the test on 3D7, in the test on 7G8, in the test with AA1029, in the test on AS120, in the test with ATS189 and in the test on ATS95 was “inactive” throughout. Moreover, the Potency result in the test on C2A, in the test with CP185, with CP191 and in the test on CP192 was “inactive” in each case.

As to `CCCCCCCCCCCCCCCCCC(=O)OC[C@@H](O)[C@H]1OC[C@H](O)[C@H]1O`, the activity, negative = inhibition in [1] (parasite line A) was -5.9%; in [1] (parasite line B), -8.53%. The Potency entry in the test with 3D7, in the test on 7G8, in the test with AA1029, in the test with AS120, in the test with ATS189 and in the test with ATS95 was “inactive” in each case. Also, the Potency result in the test with C2A, in the test on CP185, with CP191 and in the test on CP192 was “inactive” in each case.

Turning to `CCN(CC)C(=O)c1cccnc1`, the activity, negative = inhibition in [1] (parasite line A) is 10.9%; in [1] (parasite line B), 11.6%. In addition, the Potency entry with 3D7, in the test on 7G8, with AA1029, with AS120, with ATS189 and in the test with ATS95 was “inactive” in each case. Also, the Potency result in the test with C2A, in the test with CP185, with CP191 and in the test with CP192 was “inactive” in each case.

`Cc1ncc(C[n+]2csc(CCOP(=O)(O)OP(=O)(O)O)c2C)c(N)n1`: the activity, negative = inhibition in test [1] (parasite line A) is -0.174%; in test [1] (parasite line B) it was 5.83%. Also, the Potency entry with 3D7, in the test on 7G8, in the test with AA1029, in the test with AS120, in the test with ATS189 and with ATS95 was “inactive” throughout. Further, the Potency entry with C2A, in the test with CP185, in the test on CP191 and in the test with CP192 was “inactive” throughout.

Regarding `O=C(O)CC/C=C\CC[C@@H]1[C@@H](N2CCCCC2)[C@@H](O)C[C@@H]1OCc1ccc(-c2ccccc2)cc1`, the activity, negative = inhibition in test [1] (parasite line A) is 6.82%; in test [1] (parasite line B), 1.98%. Moreover, the Potency entry in the test with 3D7, with AA1029, with AS120, in the test on ATS189, with ATS95 and with C2A was “inactive” each time. For the same compound, the Potency result in the test with CP185 and with CP192 was “inactive” in each case.

`CS(=O)(=O)c1ccc([C@@H](O)[C@@H](COC(=O)CN)NC(=O)C(Cl)Cl)cc1`: the activity, negative = inhibition in [1] (parasite line A) is -27.9%; in test [1] (parasite line B), -23.7%. For the same compound, the Potency entry in the test on 3D7, in the test with AS120, in the test with ATS189, in the test on CP191 and with CP192 was “inactive” throughout.

As to `NC(=O)[C@@H]1CCCN1C(=O)[C@H](Cc1cnc[nH]1)NC(=O)[C@@H]1CCC(=O)N1`, the activity, negative = inhibition was 0.117% in test [1] (parasite line A) and 4.94% in [1] (parasite line B). In addition, the Potency entry with 3D7, in the test with AA1029, in the test on AS120, in the test with ATS189, in the test on ATS95 and with C2A was “inactive” each time. In addition, the Potency entry with CP185, with CP191 and in the test with CP192 was “inactive” each time.

For the compound `OC1OC[C@@H](O)[C@H](O)[C@@H]1O` (some centres undefined), the activity, negative = inhibition in [1] (parasite line A) is -2.48%. The Potency entry in the test with 3D7, with 7G8, in the test with AA1029, with AS120, in the test with ATS189 and in the test on ATS95 was “inactive” each time. Besides, the Potency result in the test on C2A, with CP185, in the test on CP191 and in the test on CP192 was “inactive” each time.

With `CCN(CC)CCOc1ccc2nc(N(C)C)sc2c1`, the activity, negative = inhibition was 2.07% in test [1] (parasite line A) and 4.31% in [1] (parasite line B). Also, the Potency entry with 7G8, in the test on AA1029, in the test on AS120, in the test on ATS189, with ATS95 and in the test with C2A was “inactive” in each case. Further, the Potency entry in the test with CP185, in the test with CP191 and with CP192 was “inactive” throughout.

The values are drawn from PubChem BioAssay (NCATS).
